Counter-ions that a name gives are not always drawn.
Assays:
Conditions in all cases: 20 µM; incubation time: 27 h, anaerobic, 37 °C;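 for the amine columns active = adjusted P below 0.05 in both replicates with a change the same way and a mean fold change under 0.8 or over 1.25; inactive = the rest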
[1] = system: Clostridium sporogenes DSM 1664; assay: growth (OD595) fold change vs plate DMSO controls (fold change (ratio)); higher = more growth
How it was run: (§1)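 Shaken 96-well cultures in mGAM, grown anaerobically for 27 h at 37 °C, were read at 595 nm. OD came from blank-subtracted readings, corrected for background with 20 µM compound solutions in water and scaled by a calibration factor of 5. Growth is the fold change versus the plate's median DMSO control. Values average 2 biological replicates, and any fold change above 1.5 is NA.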

Escherichia coli IAI1 [2] = assay: as above
How it was run: as §1

[3] = system: Klebsiella aerogenes DSM 30053; assay: as above
How it was run: as §1

[4] = system: Ruminococcus gnavus DSM 108212; assay: as above
How it was run: as §1

[5] = system: Klebsiella aerogenes DSM 30053; assay: fold change of Histamine concentration vs plate DMSO controls (fold change (ratio)); higher = more amine produced, active = hit call of the paper (significant change in both replicates, either direction)
How it was run: (§2)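 Using LC–triple-quadrupole MS with dynamic MRM, amines were quantified against external calibration curves and corrected for drift within each batch. Samples were whole anaerobic mGAM cultures of four gut strains, grown 27 h at 37 °C from OD 0.1 before 1:1 dilution, extracted with cold acetonitrile/methanol containing 0.1% formic acid and centrifuged. Compounds were present at 20 µM final (sweeteners at 50 µM final). The numbers are fold changes versus plate DMSO controls, each the mean of 2 biological replicates.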

[6] = system: Clostridium sporogenes DSM 1664; assay: fold change of Tryptamine concentration vs plate DMSO controls (fold change (ratio)); higher = more amine produced, active = hit call of the paper (significant change in both replicates, either direction)
How it was run: as §2

[7] = system: Ruminococcus gnavus DSM 108212; assay: as above
How it was run: as §2

Escherichia coli IAI1 [8] = assay: fold change of Putrescine concentration vs plate DMSO controls (fold change (ratio)); higher = more amine produced, active = hit call of the paper (significant change in both replicates, either direction)
How it was run: as §2

[9] = system: Klebsiella aerogenes DSM 30053; assay: as above
How it was run: as §2

Escherichia coli IAI1 [10] = assay: fold change of Cadaverine concentration vs plate DMSO controls (fold change (ratio)); higher = more amine produced, active = hit call of the paper (significant change in both replicates, either direction)
How it was run: as §2

[11] = system: Klebsiella aerogenes DSM 30053; assay: as above
How it was run: as §2

[12] = system: Ruminococcus gnavus DSM 108212; assay: fold change of 2-Phenylethylamine concentration vs plate DMSO controls (fold change (ratio)); higher = more amine produced, active = hit call of the paper (significant change in both replicates, either direction)
How it was run: as §2

Row | SMILES | growth [1] | growth (Escherichia coli IAI1 [2]) | growth [3] | growth [4] | fold change of Histamine concentration [5] | fold change of Tryptamine concentration [6] | fold change of Tryptamine concentration [7] | fold change of Putrescine concentration (Escherichia coli IAI1 [8]) | fold change of Putrescine concentration [9] | fold change of Cadaverine concentration (Escherichia coli IAI1 [10]) | fold change of Cadaverine concentration [11] | fold change of 2-Phenylethylamine concentration [12]
1 | COc1ccc(C(=CC(=O)N2CCOCC2)c2ccc(Cl)cc2)cc1OC (mixture of isomers) | 1.18 | 1.01 | 1.01 | 0.966 | 1.01 (inactive) | 1.11 (inactive) | 1.08 (inactive) | 0.946 (inactive) | 0.965 (inactive) | 0.929 (inactive) | 1.06 (inactive) | 1.09 (inactive)
2 | CC(CCc1ccccc1)NC(C)C(O)c1ccc(O)cc1 (centres undefined) [Nylidrin] | 0.853 | 1.13 | 1.21 | 1 | 1 (inactive) | 0.986 (inactive) | 0.929 (inactive) | 1.03 (inactive) | 1.05 (inactive) | 0.961 (inactive) | 1.02 (inactive) | 0.902 (inactive)
3 | C[C@]12CC[C@@H]3c4ccc(OC(=O)N(CCCl)CCCl)cc4CC[C@H]3[C@@H]1CC[C@@H]2O [Estramustine] | 0.804 | 0.998 | 0.983 | 1.24 | 0.899 (inactive) | 0.616 (active) | 0.949 (inactive) | 1.01 (inactive) | 1.01 (inactive) | 1.05 (inactive) | 1.04 (inactive) | 0.928 (inactive)
4 | C[N+]1(C)CCCCC1 | 1 | 1.08 | 1.02 | 1.04 | 1.01 (inactive) | 0.957 (inactive) | 1.03 (inactive) | 1 (inactive) | 1.01 (inactive) | 0.995 (inactive) | 1.02 (inactive) | 1.05 (inactive)
5 | O=[N+]([O-])c1cc(C(F)(F)F)c(Cl)c([N+](=O)[O-])c1Nc1ncc(C(F)(F)F)cc1Cl | 0.825 | 0.986 | 0.991 | 1.18 | 1.07 (inactive) | 0.464 (inactive) | 0.887 (inactive) | 1.05 (inactive) | 1.05 (inactive) | 1.15 (inactive) | 1.02 (inactive) | 0.826 (inactive)
6 | COP(=O)(OC)OC=C(Cl)Cl | 1.05 | 1.03 | 0.995 | 1.07 | 0.89 (inactive) | 1.05 (inactive) | 1.06 (inactive) | 0.985 (inactive) | 0.921 (inactive) | 0.964 (inactive) | 1.06 (inactive) | 1.07 (inactive)
7 | OC(Cn1cncn1)(c1ccc(F)cc1)c1ccccc1F (centres undefined) | 1.15 | 1.06 | 1.01 | 0.99 | 1.01 (inactive) | 0.985 (inactive) | 0.984 (inactive) | 1.03 (inactive) | 1.02 (inactive) | 1.03 (inactive) | 0.992 (inactive) | 0.948 (inactive)
8 | COCC(C)N(C(=O)CCl)c1c(C)csc1C (centres undefined) | 1.06 | 1.02 | 1.03 | 0.986 | 0.989 (inactive) | 1.02 (inactive) | 0.991 (inactive) | 1.01 (inactive) | 1.01 (inactive) | 0.953 (inactive) | 1.04 (inactive) | 0.941 (inactive)
9 | CN1C(=O)COc2c(C(=O)NC3CN4CCC3CC4)cc(Cl)cc21 (centres undefined) [Azasetron hydrochloride] | 0.734 | 0.55 | 0.585 | 0.0388 | 1.03 (inactive) | 0.992 (inactive) | 1.02 (inactive) | 0.507 (inactive) | 0.996 (inactive) | 0.512 (inactive) | 0.982 (inactive) | 0.986 (inactive)
10 | Clc1ccc(C(c2ccc(Cl)cc2)C(Cl)(Cl)Cl)cc1 | 0.984 | 0.974 | 0.996 | 1.12 | 1.03 (inactive) | 1.02 (inactive) | 0.962 (inactive) | 1.06 (inactive) | 1.02 (inactive) | 0.957 (inactive) | 1 (inactive) | 0.914 (inactive)
11 | COc1ccccc1N [o-Anisidine] | 1.07 | 1.04 | 0.996 | 1.01 | 1.03 (inactive) | 1.08 (inactive) | 1 (inactive) | 1 (inactive) | 0.983 (inactive) | 0.947 (inactive) | 0.997 (inactive) | 1.01 (inactive)
12 | CC(Cc1ccc(O)cc1)NCC(O)c1cc(O)cc(O)c1 (centres undefined) [Fenoterol hydrobromide] | 1 | 1 | 1.01 | 1.21 | 1.06 (inactive) | 0.982 (inactive) | 1.04 (inactive) | 1.02 (inactive) | 1.04 (inactive) | 0.983 (inactive) | 0.991 (inactive) | 1.04 (inactive)
13 | COC(=O)N(OC)c1ccccc1COc1ccn(-c2ccc(Cl)cc2)n1 | 0.99 | 0.988 | 1.07 | 1.02 | 1.02 (inactive) | 1.02 (inactive) | 0.921 (inactive) | 1.04 (inactive) | 1.02 (inactive) | 1.01 (inactive) | 1 (inactive) | 0.888 (inactive)
14 | COc1cc([C@@H]2c3cc4c(cc3[C@H](O)[C@H]3COC(=O)[C@H]23)OCO4)cc(OC)c1OC [Podophyllotoxin] | 1.13 | 1.18 | 1.14 | 0.888 | 0.958 (inactive) | 1.01 (inactive) | 1.03 (inactive) | 1.06 (inactive) | 1.02 (inactive) | 0.931 (inactive) | 1.02 (inactive) | 1.02 (inactive)
15 | c1ccc2c(c1)OCC(C1=NCCN1)O2 (centres undefined) [Idazoxan hydrochloride] | 1.09 | 1.01 | 1.01 | 0.978 | 1 (inactive) | 0.976 (inactive) | 0.832 (inactive) | 1.1 (inactive) | 0.998 (inactive) | 0.996 (inactive) | 0.996 (inactive) | 0.785 (inactive)
16 | C[C@@H]1C[C@@H]([C@H](O)CC2CC(=O)NC(=O)C2)C(=O)[C@@H](C)C1 [Cycloheximide] | 1.17 | 0.978 | 0.995 | 1.25 | 1.08 (inactive) | 0.956 (inactive) | 1.01 (inactive) | 1.06 (inactive) | 1.03 (inactive) | 1.01 (inactive) | 0.998 (inactive) | 0.95 (inactive)
17 | CC1(C)CON(Cc2ccccc2Cl)C1=O | 0.972 | 0.994 | 0.994 | 0.976 | 1.02 (inactive) | 1.02 (inactive) | 1.01 (inactive) | 1.01 (inactive) | 1 (inactive) | 1.02 (inactive) | 0.986 (inactive) | 0.993 (inactive)
18 | CC(C)=CC1C(C(=O)OCc2cccc(Oc3ccccc3)c2)C1(C)C (centres undefined) [Phenothrin] | 0.963 | 1.02 | 1.05 | 1.06 | 0.924 (inactive) | 1.02 (inactive) | 1.05 (inactive) | 1.07 (inactive) | 1.02 (inactive) | 1.03 (inactive) | 1.01 (inactive) | 1.06 (inactive)
19 | CC1C=CC=CCCC=CC=CC=CC=CC(OC2OC(C)C(O)C(N)C2O)CC2OC(O)(CC(O)C(O)CCC(O)CC(O)CC(O)CC(=O)OC(C)C(C)C1O)CC(O)C2C(=O)O (centres undefined) [Nystatine] | 0.964 | 0.993 | 1.01 | 1.16 | 0.962 (inactive) | 0.989 (inactive) | 1.01 (inactive) | 0.999 (inactive) | 1 (inactive) | 1.05 (inactive) | 1.01 (inactive) | 0.998 (inactive)
20 | COCc1cnc(C2=NC(C)(C(C)C)C(=O)N2)c(C(=O)O)c1 (centres undefined) | 1.1 | 1.04 | 0.971 | 0.967 | 1.03 (inactive) | 1.11 (inactive) | 1.17 (inactive) | 0.961 (inactive) | 0.797 (inactive) | 0.852 (inactive) | 1.06 (inactive) | 1.43 (inactive)
21 | CCCC(C)(COC(N)=O)COC(=O)NC(C)C (centres undefined) [Carisoprodol] | 1.03 | 1.01 | 1.01 | 0.919 | 1.03 (inactive) | 1.01 (inactive) | 1.02 (inactive) | 1.02 (inactive) | 1 (inactive) | 1.02 (inactive) | 1 (inactive) | 1.05 (inactive)
22 | CO/N=C(/C(=O)OC)c1ccccc1CO/N=C(\C)c1cccc(C(F)(F)F)c1 | 0.917 | 1.01 | 0.98 | 1.1 | 1.02 (inactive) | 0.956 (inactive) | 0.991 (inactive) | 0.982 (inactive) | 0.987 (inactive) | 0.95 (inactive) | 1.02 (inactive) | 0.951 (inactive)
